# From PubChem BioAssay
# Values joined by “and” are separate entries in the source; they are usually repeats but may differ in a detail not shown here. Equal values may be shown once. Records with an inconclusive call do not appear. Active and inactive are the calls of the source. Unless noted, no stated cut-off is given here; in the data, active means inhibition above about 80%; inactive means the rest.
# Columns and labels:
# [1] = viability loss in pontine glioma line – cell-based, SU-DIPG-XXV, MIPE5.0, CellTiter-Glo, qHTS, dose response (AID 1347065; cut-off not given, nearly all actives have AC50 up to about 26 µM;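 further: cells exposed to compound for 48 hours before ATP readout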); settings: CellTiter-Glo ATP luminescence
# [2] = SU-DIPG-VI glioma cell viability, MIPE4.0 library, CellTiter-Glo luminescence, qHTS (AID 1347066; cut-off not given, nearly all actives have AC50 up to about 30 µM;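 further: cells exposed to compound for 48 hours before readout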); settings: CellTiter-Glo ATP luminescence
# [3] = JHH-DIPG-1 glioma cell viability, MIPE5.0 library, CellTiter-Glo luminescence, qHTS (AID 1347067; cut-off not given, nearly all actives have AC50 up to about 26 µM;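 further: cells exposed to compound for 48 hours before readout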); settings: JHH-DIPG-1 glioma viability, CellTiter-Glo ATP luminescence
# [4] = SU-DIPG-XXV glioma cell viability, MIPE5.0 library, qHTS (AID 1347068; cut-off not given, nearly all actives have IC50 up to about 30 µM)
# [5] = sensitizers of A549 cells to miR-34 induction, primary screen, imaging, A549 dox-inducible miR-34, nuclei and caspase counts (AID 1347080;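 active means compounds whose cell count with miR-34 switched on is under 0.7 times the count with it off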); settings: A549 miR-34 inducible, Hoechst nuclei count, 48 h
# [6] = molecular target: NAD(+) hydrolase SARM1 (Homo sapiens) (UniProt Q6SZW1); experiment: SARM1 TIR NADase inhibitors, cell lysate, NAD-Glo luminescence (AID 1508614;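 active means compound whose remaining NAD level is above about 45 nM, limit read from the data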); settings: SAM-TIR HEK293T lysate NADase, at 1 µM, stronger effect = higher value
# [7] = molecular target: Mitogen-activated protein kinase 7 (Homo sapiens) (UniProt Q13164); experiment: ERK5 transactivation activators in reporter cells, primary screen, cell-based, HTS (AID 1508626;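 active means luciferase signal above three times the same-plate solvent-only control wells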;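 further: luciferase driven by Gal4-ERK5 fusion binding five Gal4 sites before minimal TATA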); settings: HeLa Gal4-ERK5 transactivation, 18 h, at 5 µM, stronger effect = higher value
# [8] = LFS_MB_P medulloblastoma growth inhibition, cell-based, chromothripsis tumors, cisplatin or BGB combos (AID 1671449); settings: LFS_MB_P medulloblastoma cells;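 further: cells exposed for 96 hours; 0% = vehicle DMSO and 100% = killing by high DMSO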
# [9] = HDN33 neuroblastoma growth inhibition, cell-based, chromothripsis tumors, cisplatin or BGB combos (AID 1671450); settings: HDN33 neuroblastoma cells, stronger effect = higher value;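 further: cells exposed to compound for four days; 0% = vehicle DMSO and 100% = cell killing by high DMSO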
# [10] = ICB984 medulloblastoma cell growth inhibition, synergistic combos for chromothripsis tumors, cisplatin or BGB combos (AID 1671451; call rule not given here;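 further: cells exposed for 96 hours before readout; 0% = vehicle DMSO and 100% = killing by high DMSO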); settings: ICB984 medulloblastoma cells, drug combinations, stronger effect = higher value
# [11] = LFS_MB_1R medulloblastoma cell growth inhibition, synergistic combos for chromothripsis tumors, cisplatin or BGB combos (AID 1671452); settings: LFS_MB_1R medulloblastoma cells, stronger effect = higher value;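 further: cells exposed for 96 hours before readout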
# [12] = HTB85 osteosarcoma cell growth inhibition, synergistic combos for chromothripsis tumors, BGB or cisplatin IC20 combos (AID 1671453); settings: HTB85 osteosarcoma cells, drug combinations, stronger effect = higher value;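 further: cells exposed for 96 hours before readout; 0% = vehicle DMSO and 100% = high DMSO killing control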
# [13] = CRL2098 osteosarcoma cell growth inhibition, synergistic combos for chromothripsis tumors, BGB or cisplatin IC20 combos (AID 1671454); settings: CRL2098 osteosarcoma cells, drug combinations, stronger effect = higher value;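 further: cells exposed for 96 h before readout; 0% = vehicle DMSO and 100% = killing by high DMSO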
# [14] = HD-MB03 medulloblastoma cell growth inhibition, synergistic combos for chromothripsis tumors, BGB or cisplatin IC20 combos (AID 1671455; in the data active means inhibition above about 83%;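 further: 0% = vehicle DMSO and 100% = high DMSO as cytotoxic control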); settings: HD-MB03 medulloblastoma cells, stronger effect = higher value
# [15] = phospholipid biosynthesis inhibitors in animal cells, primary screen, cell-based, LOPAC library, screen 4 (AID 1347384; call rule not given here); settings: phospholipid biosynthesis inhibition screen, at 10 µM
# [16] = at 0.5 µM, stronger effect = higher value
# [17] = measured here: combination with BGB IC20, at 0.005 µM
# [18] = measured here: combination with BGB IC40, at 0.005 µM
# [19] = measured here: combination with BGB IC40, at 0.05 µM
# [20] = measured here: combination with cisplatin, at 0.5 µM, stronger effect = higher value
# [21] = measured here: combination with cisplatin, at 5 µM, stronger effect = higher value
# [22] = measured here: with BGB IC20 combination, at 0.5 µM
# [23] = measured here: with cisplatin IC20 combination, at 0.5 µM
# [24] = measured here: 5 uM single agent, at 5 µM
# [25] = measured here: combination with cisplatin, at 0.5 µM
# [26] = measured here: combination with cisplatin, at 5 µM
# [27] = measured here: with BGB IC20, at 0.5 µM
# [28] = measured here: with BGB IC20, at 5 µM
# [29] = measured here: with cisplatin IC20, at 0.5 µM
# [30] = measured here: with cisplatin IC20, at 5 µM
# [31] = measured here: combination with BGB at IC20, at 0.5 µM
# [32] = measured here: combination with cisplatin at IC20, at 0.5 µM
# [33] = measured here: combo with BGB at IC20, at 0.5 µM
# [34] = measured here: combo with cisplatin at IC20, at 0.5 µM
# NAD(+) hydrolase SARM1 (Homo sapiens), sequence (Q6SZW1 whole entry, looked up, the tested form may be a part): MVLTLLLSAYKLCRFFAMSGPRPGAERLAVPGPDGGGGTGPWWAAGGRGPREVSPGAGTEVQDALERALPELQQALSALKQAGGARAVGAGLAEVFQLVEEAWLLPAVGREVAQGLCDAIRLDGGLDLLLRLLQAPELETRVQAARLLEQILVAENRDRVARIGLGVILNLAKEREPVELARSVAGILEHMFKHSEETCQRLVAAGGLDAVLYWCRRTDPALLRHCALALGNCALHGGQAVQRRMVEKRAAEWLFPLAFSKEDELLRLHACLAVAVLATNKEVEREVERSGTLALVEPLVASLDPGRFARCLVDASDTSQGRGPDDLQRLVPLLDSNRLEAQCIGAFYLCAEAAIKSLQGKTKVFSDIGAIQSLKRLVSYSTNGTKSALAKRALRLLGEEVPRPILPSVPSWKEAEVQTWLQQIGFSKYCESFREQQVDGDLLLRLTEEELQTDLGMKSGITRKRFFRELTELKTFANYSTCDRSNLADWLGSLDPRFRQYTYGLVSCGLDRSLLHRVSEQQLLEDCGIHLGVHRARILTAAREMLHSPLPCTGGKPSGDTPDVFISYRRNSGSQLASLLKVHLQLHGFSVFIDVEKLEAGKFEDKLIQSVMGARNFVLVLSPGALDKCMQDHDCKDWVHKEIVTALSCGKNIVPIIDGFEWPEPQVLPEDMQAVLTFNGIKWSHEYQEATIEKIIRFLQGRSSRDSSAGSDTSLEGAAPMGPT
# Mitogen-activated protein kinase 7 (Homo sapiens), sequence (Q13164 whole entry, looked up, the tested form may be a part): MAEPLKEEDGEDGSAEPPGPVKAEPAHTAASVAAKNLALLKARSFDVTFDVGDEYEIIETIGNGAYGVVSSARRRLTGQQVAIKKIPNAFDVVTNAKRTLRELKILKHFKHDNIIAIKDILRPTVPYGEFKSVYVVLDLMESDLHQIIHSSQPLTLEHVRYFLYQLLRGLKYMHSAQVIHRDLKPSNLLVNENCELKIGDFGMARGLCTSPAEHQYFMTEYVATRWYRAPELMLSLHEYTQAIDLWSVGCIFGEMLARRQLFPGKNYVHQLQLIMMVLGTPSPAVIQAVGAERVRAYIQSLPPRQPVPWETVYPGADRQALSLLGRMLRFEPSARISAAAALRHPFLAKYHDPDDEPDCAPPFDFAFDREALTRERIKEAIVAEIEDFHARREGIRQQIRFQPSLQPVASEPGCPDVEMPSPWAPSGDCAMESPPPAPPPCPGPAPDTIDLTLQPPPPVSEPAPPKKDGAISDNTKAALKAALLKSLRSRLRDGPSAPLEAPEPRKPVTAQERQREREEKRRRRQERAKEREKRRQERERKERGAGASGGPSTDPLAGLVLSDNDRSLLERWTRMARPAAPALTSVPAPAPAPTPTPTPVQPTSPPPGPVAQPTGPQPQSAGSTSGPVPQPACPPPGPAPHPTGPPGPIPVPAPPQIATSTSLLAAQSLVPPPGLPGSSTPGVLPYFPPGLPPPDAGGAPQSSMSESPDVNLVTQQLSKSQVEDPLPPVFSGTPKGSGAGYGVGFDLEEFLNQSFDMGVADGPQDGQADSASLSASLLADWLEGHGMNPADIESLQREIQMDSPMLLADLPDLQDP
structure (smiles),measurement,setting,value
S=P(N1CC1)(N1CC1)N1CC1,outcome,[1],inactive
same,outcome,[2],inactive
same,outcome,[3],inactive
same,outcome,[4],inactive
same,fold change,"[5]; stronger effect = lower value, cell number ratio, induced over uninduced",0.906 (inactive)
same,fold change,[5]; measured here: relative caspase fold change +Dox/-Dox,2.37
same,cell count,"[5]; measured here: total cells with miR-34 induction, stronger effect = lower value",2790
same,cell count,[5]; measured here: total cells without miR-34 induction,3080
same,remaining NAD,[6],10 nM (inactive)
same,luciferase signal,[7],40 AU (inactive)
same,inhibition,[8]; [16],-23.2% (inactive) and -26.3% (inactive)
same,inhibition,[8]; [17],4.28% and -9.96%
same,inhibition,[8]; [18],-18.6% and -23.3%
same,inhibition,[8]; [19],-9.26% and -20.5%
same,inhibition,[8]; [20],-29.9% and -42.7%
same,inhibition,[8]; [21],-29% and -10.5%
same,inhibition,"[9]; BGB combo, at 5 µM",10.9% and 17%
same,inhibition,[9]; at 0.5 µM,-22.8% (inactive) and -4.61% (inactive)
same,inhibition,"[9]; cisplatin combo, at 5 µM",-33.8% and -6.48%
same,inhibition,[9]; [22],-8.9% and -5.09%
same,inhibition,[9]; [23],-36% and 8.65%
same,inhibition,"[9]; single agent, at 5 µM",-17.8% and -15.5%
same,inhibition,"[10]; BGB IC20 combo, at 0.005 µM",-28.8% and -30.2%
same,inhibition,"[10]; BGB IC40 combo, at 0.005 µM",-42.6% and -1.02%
same,inhibition,"[10]; BGB IC40 combo, at 0.05 µM",-71.3% and -1.28%
same,inhibition,[10]; at 0.5 µM,-28.5% (inactive) and -18.4% (inactive)
same,inhibition,"[10]; cisplatin combo, at 0.05 µM",-78.1% and -1.28%
same,inhibition,"[10]; cisplatin combo, at 0.5 µM",-36.2% and -27%
same,inhibition,"[10]; cisplatin combo, at 5 µM",-39.5% and -6.98%
same,inhibition,[10]; [24],-8.68% and -10.4%
same,inhibition,[11]; at 0.5 µM,-9.66% (inactive) and -3.23% (inactive)
same,inhibition,[11]; [19],-28.2% and 8.25%
same,inhibition,[11]; [25],-26.8% and 11.1%
same,inhibition,[11]; [26],-75% and -8.13%
same,inhibition,[12]; at 0.5 µM,-27.7% (inactive) and -19.6% (inactive)
same,inhibition,[12]; [27],-28% and -46.5%
same,inhibition,[12]; [28],12.6% and 4.5%
same,inhibition,[12]; [29],-41.1% and -12.7%
same,inhibition,[12]; [30],-24.2% and -0.841%
same,inhibition,"[12]; single agent, at 5 µM",-13.2% and -18.3%
same,inhibition,[13]; at 0.5 µM,-50.3% (inactive) and -34.6% (inactive)
same,inhibition,[13]; [31],-22.9% and -20.1%
same,inhibition,[13]; [32],-36.2% and -49.4%
same,inhibition,[14]; at 0.5 µM,-12.6% (inactive) and -4.94% (inactive)
same,inhibition,[14]; [33],-12.8% and -2.1%
same,inhibition,[14]; [34],-11.1% and -9.72%
Nc1nc2c(ncn2COC(CO)CO)c(=O)[nH]1,outcome,[1],inactive
same,outcome,[2],inactive
same,outcome,[3],inactive
same,outcome,[4],inactive
same,outcome,[15],inactive
same,remaining NAD,[6],10 nM (inactive)
same,inhibition,[8]; [16],-14.4% (inactive)
same,inhibition,[8]; [17],-4.12%
same,inhibition,[8]; [18],-22.8%
same,inhibition,[8]; [19],1.72%
same,inhibition,[8]; [20],-35.5%
same,inhibition,[8]; [21],126%
same,inhibition,"[9]; BGB combo, at 5 µM",30.5%
same,inhibition,[9]; at 0.5 µM,-5.69% (inactive)
same,inhibition,"[9]; cisplatin combo, at 5 µM",55%
same,inhibition,[9]; [22],-10.7%
same,inhibition,[9]; [23],0.325%
same,inhibition,"[9]; single agent, at 5 µM",66%
same,inhibition,"[10]; BGB IC20 combo, at 0.005 µM",-34.3%
same,inhibition,"[10]; BGB IC40 combo, at 0.005 µM",-7.26%
same,inhibition,"[10]; BGB IC40 combo, at 0.05 µM",96.7%
same,inhibition,[10]; at 0.5 µM,-23.8% (inactive)
same,inhibition,"[10]; cisplatin combo, at 0.05 µM",96.7%
same,inhibition,"[10]; cisplatin combo, at 0.5 µM",-39.7%
same,inhibition,"[10]; cisplatin combo, at 5 µM",-4.59%
same,inhibition,[10]; [24],-6.09%
same,inhibition,[11]; at 0.5 µM,26.9% (inactive)
same,inhibition,[11]; [19],-58.1%
same,inhibition,[11]; [25],61.8%
same,inhibition,[11]; [26],106%
same,inhibition,[12]; at 0.5 µM,-13.4% (inactive)
same,inhibition,[12]; [27],-37.4%
same,inhibition,[12]; [28],32.5%
same,inhibition,[12]; [29],-11.6%
same,inhibition,[12]; [30],68.7%
same,inhibition,"[12]; single agent, at 5 µM",71%
same,inhibition,[13]; at 0.5 µM,2.15% (inactive)
same,inhibition,[13]; [31],2.66%
same,inhibition,[13]; [32],0.146%
same,inhibition,[14]; at 0.5 µM,-7.18% (inactive)
same,inhibition,[14]; [33],-5.76%
same,inhibition,[14]; [34],-11.1%
